From PubChem BioAssay (NCATS)
For some of these results: Potency and affinity values are given separately. The source made the active and inactive calls.

How the values were obtained:
[1] = Ebola virus entry assay, blue channel fluorescence
[2] = Ebola virus entry assay, reporter ratio channel; AC50: Channel type: primary unless noted; outcome: Channel type: primary unless noted
[3] = Ebola virus entry assay, blue channel (ratio component)
[4] = Ebola virus entry reporter assay, green channel fluorescence
[5] = Ebola virus entry cell assay, ratio channel

Measured: outcome

CCOC(=O)[C@H](CCc1ccccc1)N[C@@H](C)C(=O)N1Cc2ccccc2C[C@H]1C(=O)O
inactive: all assays above

CC1(C)S[C@@H]2[C@H](NC(=O)[C@H](N)c3ccccc3)C(=O)N2[C@H]1C(=O)O
inactive: all assays above

COc1ccccc1OCC(O)CN1CCN(CC(=O)Nc2c(C)cccc2C)CC1 (stereo not given)
inactive: all assays above

CCCCNC(=O)NS(=O)(=O)c1ccc(C)cc1
inactive: all assays above

CNCCc1ccccn1
inactive: all assays above

CCCCc1ncc(/C=C(\Cc2cccs2)C(=O)O)n1Cc1ccc(C(=O)O)cc1
inactive: all assays above

Cc1ccc(-n2[nH]c(C)c(N=Nc3cccc(-c4cccc(C(=O)O)c4)c3O)c2=O)cc1C
inactive: all assays above

O=C(c1ccccc1)c1ccc2n1CCC2C(=O)O (stereo not given)
inactive: all assays above

COC(=O)[C@@H]1CC2=CC(=O)CC[C@]2(C)[C@@]23O[C@@H]2C[C@@]2(C)[C@@H](CC[C@@]24CCC(=O)O4)[C@H]13
inactive: all assays above

O=P(O)(O)C(O)(Cc1cccnc1)P(=O)(O)O
inactive: all assays above

O=C1OCCN1/N=C/c1ccc([N+](=O)[O-])o1
inactive: all assays above

Cc1onc(-c2c(Cl)cccc2Cl)c1C(=O)N[C@@H]1C(=O)N2[C@@H]1SC(C)(C)[C@@H]2C(=O)O
inactive: all assays above

CC1=C(C(=O)O)N2C(=O)[C@@H](NC(=O)[C@H](N)c3ccccc3)[C@H]2SC1
inactive: all assays above

CC1=NS(=O)(=O)c2cc(Cl)ccc2N1
inactive: all assays above

NCCC(O)(P(=O)(O)O)P(=O)(O)O
inactive: all assays above

Nc1[nH]c(=O)ncc1F
inactive: all assays above

Cn1cnc([N+](=O)[O-])c1Sc1ncnc2nc[nH]c12
inactive: all assays above

CN(N=O)C(=O)N[C@@H]1[C@@H](O)[C@H](O)[C@@H](CO)O[C@@H]1O
inactive: all assays above

Cn1cc[nH]c1=S
inactive: all assays above

O=C(O)P(=O)(O)O
inactive: all assays above

O[C@@H]1CO[C@H]2[C@@H]1OC[C@@H]2O
inactive: all assays above

Cc1c(OCC(F)(F)F)ccnc1CS(=O)c1nc2ccccc2[nH]1 (stereo not given)
inactive: all assays above

CCOc1ccccc1OCCN[C@H](C)Cc1ccc(OC)c(S(N)(=O)=O)c1
inactive: all assays above

NC(=O)N1c2ccccc2CC(=O)c2ccccc21
inactive: all assays above

CC(=O)N[C@@H](CS)C(=O)O
inactive: all assays above

CCCCc1nc(Cl)c(CO)n1Cc1ccc(-c2ccccc2-c2nn[nH]n2)cc1
inactive: all assays above

NS(=O)(=O)c1cc2c(cc1C(F)(F)F)NCNS2(=O)=O
inactive: all assays above

CO/N=C(\C(=O)N[C@@H]1C(=O)N2C(C(=O)O)=C(CSc3nc(=O)c(O)nn3C)CS[C@H]12)c1csc(N)n1
inactive: all assays above

CO[C@H]1C=CO[C@@]2(C)Oc3c(C)c(O)c4c(O)c(c(/C=N/N5CCN(C)CC5)c(O)c4c3C2=O)NC(=O)/C(C)=C\C=C[C@H](C)[C@H](O)[C@@H](C)[C@@H](O)[C@@H](C)[C@H](OC(C)=O)[C@@H]1C
inactive: all assays above

CC[C@@H](CO)NCCN[C@@H](CC)CO
inactive: all assays above

NC12CC3CC(CC(C3)C1)C2
inactive: all assays above

CC(C)(C)NC(=O)[C@@H]1CN(Cc2cccnc2)CCN1C[C@@H](O)C[C@@H](Cc1ccccc1)C(=O)N[C@H]1c2ccccc2C[C@H]1O
inactive: all assays above

C1N2CN3CN1CN(C2)C3
inactive: all assays above

OC(Cn1cncn1)(Cn1cncn1)c1ccc(F)cc1F
inactive: all assays above

N=c1nc(N2CCCCC2)cc(N)n1O
inactive: all assays above
